Reference: PubChem BioAssay (Tox21)
Calls of active or inactive are those of the source. A call without a number means that no potency is given here. Calls follow the shape of the dose curve; as a rule, active = well fitted activation curve with a large enough effect in the repeat runs; inconclusive = weak or mixed curves; inactive = flat fitted curve, though single readings scatter.

assay: A CellTox Green Cytotoxicity Assay to monitor cytotoxicity in HEK293 cells - 0 hour (AID 1224869); conditions: CellTox Green fluorescence; series mostly up to 76.8 µM; also: nearly all actives have a fitted effect of over 50% in size
Excerpt: National Center for Advancing Translational Sciences [NCATS]
NIH Chemical Genomics Center [NCGC]
U.S. Environmental Protection Agency [EPA]
National Institutes of Environmental Health Sciences [NIEHS]
National Toxicology Program [NTP]
Cell-based models are critical for drug discovery. Determining the natural cytotoxic effects resulting from test compounds is an essential research activity. A CellTox Green Cytotoxicity Assay to monitor cytotoxicity in real time of continues cell culture during 40 hours of the compound treatment was used to screen Tox21 10K library compounds in Hek293 cells. CellTox Green Cytotoxicity Assay is a nonlytic, homogeneous, biofluorescent method to measure cytotoxicity in cell culture after experimental manipulation. The assay system uses a proprietary asymmetric cyanine dye that is excluded from viable cells but preferentially stains the dead cell's DNA. […] Viable cells produce no appreciable increases in fluorescence. Therefore, the fluorescence signal produced by the binding interaction with dead cell DNA is proportional to cytotoxicity.
The mixture of Hek293 cell suspension and reagents were dispensed at 600cells/6 ul/well in 1536-well tissue culture treated black solid bottom plates using a Multidrop dispenser. After the assay plates were incubated at a 37 C/5% CO2 incubator for 5 hours, 23 nL of compounds dissolved in DMSO, positive and negative controls was transferred to the assay plate by a pintool work station. The plates were incubated at 37 C for 40 hours. The fluorescence intensity were measured at 0h, 8h, 16h, 24h, 32h and 40h time points using ViewLux plate reader during compound treatment.
Potency is read from the fitted curve at half-maximal effect.

With CCOC(=O)/C=C/C(=O)OCC as the compound, how does the Potency read?
The Potency was “inactive”.

With COc1cc(N)c(Cl)cc1C(=O)NC1CCN(CCCOc2ccc(F)cc2)CC1OC (stereo not given) as the compound, how does the Potency read?
The Potency was “inactive”.

For CCCCC(CC)CN (stereo not given), which Potency is on record?
The Potency was “inactive”.

For Cc1cc(=O)c2c(O)c3c(O)cc(=O)c4c3c3c(cc(O)c1c23)C(C)(C)C=4O, which Potency is on record?
Its Potency is 3.69 µM (active).

Which Potency does the source give for CC(CCC(=O)O)C(=O)O (stereo not given) here?
Its Potency is “inactive”.

Which Potency does the source give for Cc1ccccc1N=C(N)Nc1ccccc1C here?
Its Potency is “inactive”.

For C/C=C/C=C/C=O, which Potency is on record?
The Potency was “inactive”.

For CCOC(=O)C1=C(C)NC(C)=C(C(=O)OC)C1c1cccc(Cl)c1Cl (stereo not given), which Potency is on record?
The Potency was “inactive”.

Which Potency does the source give for CN1C(=O)OC(C)(C)C1=O here?
Its Potency is “inactive”.

Which Potency does the source give for CCCCOc1ccc(OCCCN2CCOCC2)cc1 here?
The Potency was “inactive”.

For CC[N+](CC)(CCNC(=O)C(=O)NCC[N+](CC)(CC)Cc1ccccc1Cl)Cc1ccccc1Cl, which Potency is on record?
The Potency was “inactive”.

With C=COCC(C)C as the compound, how does the Potency read?
Its Potency is “inactive”.

Which Potency does the source give for CN1CC(=O)N2[C@H](c3ccc4c(c3)OCO4)c3[nH]c4ccccc4c3C[C@@H]2C1=O here?
Its Potency is “inactive”.

With CS(=O)(=O)c1ccc(-c2cn3ccccc3n2)cc1 as the compound, how does the Potency read?
The Potency was “inactive”.

With C=CC(=O)[O-].C=CC(=O)[O-].[Zn+2] as the compound, how does the Potency read?
Its Potency is “inactive”.

For CC(C)=CCC1C(=O)N(c2ccccc2)N(c2ccccc2)C1=O, which Potency is on record?
Its Potency is “inactive”.

With CC1CC(C)C(=O)C1=O (stereo not given) as the compound, how does the Potency read?
Its Potency is “inactive”.

For NC(=O)c1ccncc1, which Potency is on record?
The Potency was “inactive”.

For CCOc1ccc(Cc2nccc3cc(OCC)c(OCC)cc23)cc1OCC, which Potency is on record?
The Potency was “inactive”.

With CC(=O)[C@H]1[C@H](C#N)C[C@H]2[C@@H]3CC=C4C[C@@H](O)CC[C@]4(C)[C@H]3CC[C@@]21C as the compound, how does the Potency read?
Its Potency is “inactive”.

Which Potency does the source give for CCCCCCCC/C=C\CCCCCCCCO here?
The Potency was “inactive”.

For CC(CC1c2ccccc2CCc2ccccc21)CN(C)C (stereo not given), which Potency is on record?
Its Potency is “inactive”.

Which Potency does the source give for O=C1c2ccccc2C(=O)C1(O)O here?
The Potency was “inactive”.

For C[C@H]1C[C@H](O)c2ccsc2S1(=O)=O, which Potency is on record?
Its Potency is “inactive”.

Which Potency does the source give for CCC(=O)C1CC(C(C)C)CC=C1C (stereo not given) here?
The Potency was “inactive”.

Which Potency does the source give for CCC(C)(C)OC here?
Its Potency is “inactive”.

For CC1CC(OC(=O)C(O)c2ccccc2)CC(C)(C)N1C (stereo not given), which Potency is on record?
The Potency was “inactive”.

Which Potency does the source give for C=C(C)C(=O)OCCOCCOC(=O)C(=C)C here?
Its Potency is “inactive”.

With CC1(C)[C@H](C(=O)O)N2C(=O)C[C@H]2S1(=O)=O as the compound, how does the Potency read?
The Potency was “inactive”.

For C[C@@H](CN(C)C)CN1c2ccccc2Sc2ccccc21, which Potency is on record?
The Potency was “inactive”.

Which Potency does the source give for Cc1ccc(Cl)c(Nc2ccccc2C(=O)O)c1Cl here?
The Potency was “inactive”.

Which Potency does the source give for O=C1c2ccccc2C(=O)C1c1ccc(Br)cc1 here?
The Potency was “inactive”.

With C=CC(C)(CCC=C(C)C)OC(=O)CC(C)C (stereo not given) as the compound, how does the Potency read?
Its Potency is “inactive”.

Which Potency does the source give for O=C(CCc1ccc(O)cc1)c1c(O)cc(O)cc1O here?
Its Potency is “inactive”.

For CCCCCC#CC(=O)OC, which Potency is on record?
Its Potency is “inactive”.

For C[C@@H]1CC(=O)NN=C1c1ccc(NN=C(C#N)C#N)cc1, which Potency is on record?
Its Potency is “inactive”.

Which Potency does the source give for CCCCCC[C@@H](O)C/C=C\CCCCCCCC(=O)O here?
The Potency was “inactive”.

For Brc1cc(Br)c(Oc2cc(Br)c(Br)cc2Br)cc1Br, which Potency is on record?
The Potency was “inactive”.

For CN(C(=O)CN(CCO)CC(=O)N(C)C(C)(C)Cc1ccccc1)C(C)(C)Cc1ccccc1, which Potency is on record?
The Potency was “inactive”.

Which Potency does the source give for CC(CN(C)C)C(C)(O)Cc1ccc(Cl)cc1 (stereo not given) here?
The Potency was “inactive”.
